The source of these data is PubChem BioAssay (EPA / NIEHS).

Test [1] concerns the target Paired box protein Pax-6 (Homo sapiens) (UniProt P26367). Description: ATG_Pax6_CIS: Attagene CIS-FACTORIAL HepG2 Assay for human Paired Box 6 (PAX6) (AID 2282956). The note with it: HepG2 CIS-FACTORIAL PAX6 reporter transcription, RNA readout; actives raise or lower the signal. Summed up:
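HepG2 cells transiently transfected with multiplexed cis-promoter reporter units (endogenous TF activity) were dosed for 24 h. Reporter mRNA was quantified by RT-PCR, 6-FAM labeling, HpaI digestion and capillary electrophoresis; bidirectional fitting versus DMSO baseline.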

The nature of test [2]: ATG_PXRE_CIS: Attagene CIS-FACTORIAL HepG2 Assay for human Pregnane X Receptor Element (PXRE) (AID 2282957). The note with it: HepG2 Attagene CIS-FACTORIAL PXRE reporter, mRNA; actives raise or lower the signal. Summed up:
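Transfect HepG2 with MRTUs (cis promoter elements); dose chemical, incubate 24 h; isolate RNA, RT with oligo(dT), PCR, 6-FAM label, HpaI cut, CE. Gain/loss fit vs DMSO.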

Test [3] can be described thus: ATG_PPRE_CIS: Attagene CIS-FACTORIAL HepG2 Assay for human Peroxisome Proliferator-activated Response Element (PPRE) (AID 2282958). The note with it: HepG2 PPRE cis-element reporter, Attagene transcription factor profiling; actives raise or lower the signal. The procedure, abridged:
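Endogenous PPRE-driven transcription is measured in HepG2 cells carrying transfected multi-reporter constructs. Reporter transcripts are quantified by RT-PCR, HpaI digestion and capillary electrophoresis 24 h after dosing. DMSO baseline, bidirectional fit.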

Test [4] is described as follows: ATG_RORE_CIS: Attagene CIS-FACTORIAL HepG2 Assay for human RAR-related Orphan Receptor Element (RORE) (AID 2282959). The note with it: HepG2 Attagene cis-factorial RORE reporter, mRNA; actives raise or lower the signal. Summed up:
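RORE reporter transcripts reflecting endogenous factor activity were read after 24 h compound exposure of transfected HepG2 cells, using reverse transcription, PCR, fluorescent labelling and capillary electrophoresis sizing. Gain or loss fitted against DMSO.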

Test [5] can be described thus: ATG_Sox_CIS: Attagene CIS-FACTORIAL HepG2 Assay for human SRY-box transcription factor (SOX) (AID 2282960). The note with it: HepG2 Attagene cis-factorial SOX reporter, mRNA; actives raise or lower the signal. The procedure, abridged: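 Reporter transcripts, measured by RT-PCR and capillary electrophoresis of labelled fragments, report endogenous SOX transcription factor activity. Transiently transfected human HepG2 cells receive chemical for 24 h; changes in either direction are fitted relative to DMSO.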

Test [6] has as its target Transcription factor Sp1 (Homo sapiens) (UniProt P08047). Description: ATG_Sp1_CIS: Attagene CIS-FACTORIAL HepG2 Assay for human Specificity Protein 1 (Sp1) (AID 2282961). The following applies: HepG2 Sp1 cis-reporter transcription, actives raise or lower the signal. The procedure, abridged: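 Read-out is reporter transcript level, measured by RT-PCR and fluorescent capillary electrophoresis after 24 h chemical treatment. System: transiently transfected HepG2 cells reporting endogenous transcription factor activity; gain or loss fitted against DMSO baseline.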

The nature of test [7]: ATG_SREBP_CIS: Attagene CIS-FACTORIAL HepG2 Assay for human Sterol Regulatory Element Binding (SREBP) (AID 2282962). The following applies: HepG2 Attagene cis-factorial SREBP reporter, mRNA; actives raise or lower the signal. The procedure, abridged: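 HepG2 cells transiently transfected with multiplexed cis-element reporter units report endogenous transcription factor activity. After 24 h of chemical exposure, reporter mRNA was quantified by RT-PCR, 6-FAM labelling, HpaI digestion and capillary electrophoresis; bidirectional fits used DMSO as baseline.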

Test [8] has as its target Signal transducer and activator of transcription 3 (Homo sapiens) (UniProt P40763). Description: ATG_STAT3_CIS: Attagene CIS-FACTORIAL HepG2 Assay for human Signal Transducer and Activator of Transcription 3 (STAT3) (AID 2282963). The note with it: HepG2, Attagene cis-factorial STAT3 reporter transcription; actives raise or lower the signal. Summed up:
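Transcript-level reporter assay. HepG2 transient MRTU transfection, 24 h exposure, fluorescence detection after RT-PCR and CE; DMSO baseline.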

A short description of test [9]: ATG_TAL_CIS: Attagene CIS-FACTORIAL HepG2 Assay for human TAL Basal Promoter (AID 2282966).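 Note: background control endpoint measuring basal TAL promoter reporter mRNA not a specific factor.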 The note with it: HepG2 Attagene cis-factorial TAL promoter reporter; actives raise or lower the signal. Summed up: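 Fluorescence of labelled reporter cDNA fragments, resolved by capillary electrophoresis, gave the readout. Human HepG2 liver cells carried transiently transfected cis-element reporter units and were treated for 24 hours; activity was fitted bidirectionally against DMSO.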

Test [10] is described as follows: ATG_TGFb_CIS: Attagene CIS-FACTORIAL HepG2 Assay for human Transforming Growth Factor (TGF) (AID 2282967). The following applies: HepG2 Attagene CIS TGFb reporter, mRNA transcription; actives raise or lower the signal. The procedure, abridged: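 Transient MRTU transfection of HepG2 (FuGene 6). Dose 24 h. TriZol RNA, oligo(dT) RT, PCR, 6-FAM primer extension, HpaI cut, CE. Bidirectional fit, DMSO = baseline.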

Test [11] can be described thus: ATG_VDRE_CIS: Attagene CIS-FACTORIAL HepG2 Assay for human Vitamin D Receptor Element (VDRE) (AID 2282968). The following applies: HepG2 VDRE cis-reporter transcription, actives raise or lower the signal. Summed up:
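RT-PCR/CE readout of reporter mRNA; HepG2, transient transfection, 24 h dosing; DMSO baseline; bidirectional analysis.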

In test [12] the target is Nuclear receptor subfamily 1 group I member 3 (Homo sapiens) (UniProt Q14994). Description: ATG_CAR_TRANS: Attagene TRANS-FACTORIAL HepG2 Assay for human Constitutive Androstane Receptor (CAR) (AID 2282969; active = hit-call score of the fitted dose curve at least 0.9, where 1 is the maximum;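 note: activators raise reporter mRNA above DMSO so AC50 marks induction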). The following applies: HepG2 Attagene TRANS-FACTORIAL CAR reporter. The procedure, abridged:
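HepG2 cells transiently transfected with multiplexed GAL4-UAS reporter units expressing chimeric NR-Gal4 proteins; compound exposure 24 h. Reporter mRNA measured by RT-PCR, 6-FAM labelling, HpaI digestion and capillary electrophoresis; gain-of-signal fitted against DMSO baseline.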

Test [13] concerns the target X-box-binding protein 1 (Homo sapiens) (UniProt P17861). Nature of the test: ATG_Xbp1_CIS: Attagene CIS-FACTORIAL HepG2 Assay for human X-box Binding Protein 1 (XBP1) (AID 2282972). The following applies: HepG2 XBP1 cis-element reporter, Attagene multiplex; actives raise or lower the signal. The procedure, abridged: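 HepG2 cells transiently transfected with cis-regulated multiple reporter transcription units; endogenous transcription factor activity measured 24 hours after chemical dosing. Reporter mRNA quantified by RT-PCR, 6-FAM primer extension, HpaI digestion and capillary electrophoresis; bidirectional fitting versus DMSO.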

Test [14] can be described thus: ATG_TA_CIS: Attagene CIS-FACTORIAL HepG2 Assay for human TA Basal Promoter (AID 2282964). The following applies: HepG2 Attagene CIS-factorial TA basal promoter reporter; actives raise or lower the signal. Summed up: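 Read-out: fluorescent reporter-transcript fragments resolved by capillary electrophoresis after RT-PCR and HpaI digestion. Source: HepG2 cells carrying transiently transfected multi-reporter cis constructs, treated 24 h. Endpoint fitted bidirectionally relative to DMSO.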

Test [15] is described as follows: ATG_TCF_b_cat_CIS: Attagene CIS-FACTORIAL HepG2 Assay for human T-Cell-Factor with beta-catenin (TCF/b-cat) (AID 2282965). The following applies: HepG2 TCF/beta-catenin cis-reporter transcription, actives raise or lower the signal. The procedure, abridged: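 HepG2 cells transiently transfected with multiple cis-promoter-regulated reporter transcription units, so endogenous transcription factor activity is measured. Reporter mRNA read 24 hours after dosing by RT-PCR, fluorescent labelling and capillary electrophoresis; bidirectional fitting against DMSO.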

The nature of test [16]: ATG_GAL4_TRANS: Attagene TRANS-FACTORIAL HepG2 Assay for GAL4 (Internal Marker) (AID 2282976; active = hit-call score of the fitted dose curve at least 0.9, where 1 is the maximum). The following applies: HepG2 Attagene TRANS GAL4 internal marker reporter. The procedure, abridged: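 First, HepG2 cells were transfected with reporter units under GAL4-UAS control. Next, they were treated with chemical for 24 h. Finally, RNA was reverse-transcribed, PCR-amplified, FAM-labelled and resolved by capillary electrophoresis, with induction scored against DMSO.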

Test [17] in a line: ATG_M_19_TRANS: Attagene TRANS-FACTORIAL HepG2 Assay for M19 Transcription Factor (Internal Marker) (AID 2282974; active = hit-call score of the fitted dose curve at least 0.9, where 1 is the maximum). The following applies: HepG2 Attagene TRANS-FACTORIAL M19 internal marker reporter. Summed up: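 Background-control readout: after 24 h chemical exposure of transfected HepG2 carrying GAL4-driven reporter units, RNA was reverse-transcribed, amplified, fluorescently labeled and sized by capillary electrophoresis; gain-of-signal fit against DMSO.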

The target in test [18] is Estrogen receptor (Homo sapiens) (UniProt P03372). Nature of the test: ATG_ERa_TRANS: Attagene TRANS-FACTORIAL HepG2 Assay for human Estrogen Receptor alpha (ERa) (AID 2282970; active = hit-call score of the fitted dose curve at least 0.9, where 1 is the maximum). The following applies: HepG2 Attagene TRANS ERa GAL4 reporter, mRNA. Summed up: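 Human liver HepG2, transient transfection of multiple GAL4-UAS reporter units; TRANS format (exogenous NR-Gal4 chimera). 24 h dosing. Readout: reporter mRNA, RT-PCR, 6-FAM primer extension, HpaI digest, capillary electrophoresis. Positive direction vs DMSO.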
Estrogen receptor (Homo sapiens), sequence (P03372 whole entry, looked up, the tested form may be a part): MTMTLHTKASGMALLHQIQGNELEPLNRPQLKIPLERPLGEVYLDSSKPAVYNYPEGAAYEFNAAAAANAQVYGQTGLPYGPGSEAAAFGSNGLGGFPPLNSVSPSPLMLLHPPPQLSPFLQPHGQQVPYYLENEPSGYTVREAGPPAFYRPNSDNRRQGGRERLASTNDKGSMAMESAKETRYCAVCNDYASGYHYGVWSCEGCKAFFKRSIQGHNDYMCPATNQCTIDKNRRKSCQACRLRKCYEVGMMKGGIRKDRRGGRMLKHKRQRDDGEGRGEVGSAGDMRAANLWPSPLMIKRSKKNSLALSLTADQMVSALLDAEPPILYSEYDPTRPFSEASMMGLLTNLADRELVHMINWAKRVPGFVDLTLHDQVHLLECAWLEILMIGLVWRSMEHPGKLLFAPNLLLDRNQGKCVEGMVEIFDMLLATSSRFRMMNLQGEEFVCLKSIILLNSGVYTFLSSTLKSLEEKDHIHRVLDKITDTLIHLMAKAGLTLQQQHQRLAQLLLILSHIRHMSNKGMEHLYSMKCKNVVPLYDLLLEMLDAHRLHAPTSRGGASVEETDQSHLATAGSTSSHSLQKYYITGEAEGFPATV

Test [19] has as its target Steroid hormone receptor ERR1 (Homo sapiens) (UniProt P11474). Description: ATG_ERRa_TRANS: Attagene TRANS-FACTORIAL HepG2 Assay for human Estrogen-Related Receptor alpha (ERRa) (AID 2282971; active = hit-call score of the fitted dose curve at least 0.9, where 1 is the maximum). The following applies: HepG2 Attagene TRANS reporter, ERRa transactivation. Summed up:
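Reporter transcript induction was quantified by RT-PCR and capillary electrophoresis of FAM-labelled, HpaI-cut products after 24 h treatment of HepG2 cells carrying transiently transfected GAL4-UAS reporter units and an exogenous ERRa-Gal4 fusion; activity scored as increase over DMSO.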

Results filed as inconclusive are left out. Calls of active or inactive are those of the source. Rule for the calls, unless noted: active = hit-call score of the fitted dose curve at least 0.9, where 1 is the maximum; inactive = score below 0.9.

X-box-binding protein 1 (Homo sapiens), sequence (P17861 whole entry, looked up): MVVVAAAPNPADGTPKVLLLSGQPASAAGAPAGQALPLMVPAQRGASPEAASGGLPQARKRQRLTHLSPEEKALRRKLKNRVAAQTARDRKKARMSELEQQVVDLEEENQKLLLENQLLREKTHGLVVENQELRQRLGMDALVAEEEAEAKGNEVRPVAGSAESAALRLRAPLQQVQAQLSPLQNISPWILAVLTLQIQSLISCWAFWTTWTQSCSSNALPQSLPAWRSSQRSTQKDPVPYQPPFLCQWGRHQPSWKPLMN
Steroid hormone receptor ERR1 (Homo sapiens), sequence (P11474 whole entry, looked up, the tested form may be a part): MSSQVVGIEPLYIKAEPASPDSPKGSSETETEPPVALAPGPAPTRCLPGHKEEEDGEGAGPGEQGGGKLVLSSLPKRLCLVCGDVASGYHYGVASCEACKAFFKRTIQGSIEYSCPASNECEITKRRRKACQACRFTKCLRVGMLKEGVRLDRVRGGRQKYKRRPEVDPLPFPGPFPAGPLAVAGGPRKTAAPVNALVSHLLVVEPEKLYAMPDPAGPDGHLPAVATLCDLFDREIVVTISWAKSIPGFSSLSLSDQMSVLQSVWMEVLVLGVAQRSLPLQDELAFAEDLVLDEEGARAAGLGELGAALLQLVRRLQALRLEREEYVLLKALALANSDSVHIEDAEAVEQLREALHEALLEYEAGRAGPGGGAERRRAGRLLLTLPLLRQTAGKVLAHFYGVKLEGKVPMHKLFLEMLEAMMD
Paired box protein Pax-6 (Homo sapiens), sequence (P26367 whole entry, looked up): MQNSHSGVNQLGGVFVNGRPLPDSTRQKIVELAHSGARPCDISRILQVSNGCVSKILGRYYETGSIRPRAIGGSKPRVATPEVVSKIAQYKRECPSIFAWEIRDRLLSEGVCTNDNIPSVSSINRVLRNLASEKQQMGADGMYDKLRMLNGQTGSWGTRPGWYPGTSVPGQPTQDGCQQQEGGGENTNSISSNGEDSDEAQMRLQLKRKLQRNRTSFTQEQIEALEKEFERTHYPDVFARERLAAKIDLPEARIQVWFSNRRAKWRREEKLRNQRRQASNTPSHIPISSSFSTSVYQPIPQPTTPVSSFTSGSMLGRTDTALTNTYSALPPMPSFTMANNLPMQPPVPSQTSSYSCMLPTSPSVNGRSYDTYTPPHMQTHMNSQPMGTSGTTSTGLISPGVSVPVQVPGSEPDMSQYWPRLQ
Transcription factor Sp1 (Homo sapiens), sequence (P08047 whole entry, looked up): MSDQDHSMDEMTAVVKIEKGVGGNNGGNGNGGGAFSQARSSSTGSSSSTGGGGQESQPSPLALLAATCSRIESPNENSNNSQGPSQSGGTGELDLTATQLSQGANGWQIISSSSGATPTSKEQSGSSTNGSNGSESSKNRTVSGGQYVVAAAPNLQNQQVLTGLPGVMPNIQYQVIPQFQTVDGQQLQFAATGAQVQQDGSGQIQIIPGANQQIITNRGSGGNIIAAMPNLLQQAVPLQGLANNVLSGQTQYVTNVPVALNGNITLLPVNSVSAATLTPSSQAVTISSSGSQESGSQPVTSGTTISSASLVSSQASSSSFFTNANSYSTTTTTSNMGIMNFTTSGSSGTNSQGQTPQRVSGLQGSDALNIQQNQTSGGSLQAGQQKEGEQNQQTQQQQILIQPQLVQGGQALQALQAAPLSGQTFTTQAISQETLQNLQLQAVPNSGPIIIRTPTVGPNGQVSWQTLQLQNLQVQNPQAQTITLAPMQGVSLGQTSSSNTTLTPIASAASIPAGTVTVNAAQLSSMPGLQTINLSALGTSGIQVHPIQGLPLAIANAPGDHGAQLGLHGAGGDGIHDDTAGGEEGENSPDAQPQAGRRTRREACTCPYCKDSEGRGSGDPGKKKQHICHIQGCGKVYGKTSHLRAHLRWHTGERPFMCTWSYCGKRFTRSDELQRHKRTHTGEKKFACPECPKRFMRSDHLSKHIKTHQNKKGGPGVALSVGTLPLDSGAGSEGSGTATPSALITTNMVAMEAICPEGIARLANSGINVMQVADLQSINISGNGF
Nuclear receptor subfamily 1 group I member 3 (Homo sapiens), sequence (Q14994 whole entry, looked up, the tested form may be a part): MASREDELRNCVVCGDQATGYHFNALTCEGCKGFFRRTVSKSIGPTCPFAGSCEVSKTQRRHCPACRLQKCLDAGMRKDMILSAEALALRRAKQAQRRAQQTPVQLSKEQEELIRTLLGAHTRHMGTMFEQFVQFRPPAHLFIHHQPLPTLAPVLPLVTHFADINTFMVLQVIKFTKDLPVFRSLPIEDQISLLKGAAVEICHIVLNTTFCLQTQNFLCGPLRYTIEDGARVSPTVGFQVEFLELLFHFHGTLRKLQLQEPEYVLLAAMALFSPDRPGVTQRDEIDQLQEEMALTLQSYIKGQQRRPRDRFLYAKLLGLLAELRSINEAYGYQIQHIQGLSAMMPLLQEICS
Signal transducer and activator of transcription 3 (Homo sapiens), sequence (P40763 whole entry, looked up): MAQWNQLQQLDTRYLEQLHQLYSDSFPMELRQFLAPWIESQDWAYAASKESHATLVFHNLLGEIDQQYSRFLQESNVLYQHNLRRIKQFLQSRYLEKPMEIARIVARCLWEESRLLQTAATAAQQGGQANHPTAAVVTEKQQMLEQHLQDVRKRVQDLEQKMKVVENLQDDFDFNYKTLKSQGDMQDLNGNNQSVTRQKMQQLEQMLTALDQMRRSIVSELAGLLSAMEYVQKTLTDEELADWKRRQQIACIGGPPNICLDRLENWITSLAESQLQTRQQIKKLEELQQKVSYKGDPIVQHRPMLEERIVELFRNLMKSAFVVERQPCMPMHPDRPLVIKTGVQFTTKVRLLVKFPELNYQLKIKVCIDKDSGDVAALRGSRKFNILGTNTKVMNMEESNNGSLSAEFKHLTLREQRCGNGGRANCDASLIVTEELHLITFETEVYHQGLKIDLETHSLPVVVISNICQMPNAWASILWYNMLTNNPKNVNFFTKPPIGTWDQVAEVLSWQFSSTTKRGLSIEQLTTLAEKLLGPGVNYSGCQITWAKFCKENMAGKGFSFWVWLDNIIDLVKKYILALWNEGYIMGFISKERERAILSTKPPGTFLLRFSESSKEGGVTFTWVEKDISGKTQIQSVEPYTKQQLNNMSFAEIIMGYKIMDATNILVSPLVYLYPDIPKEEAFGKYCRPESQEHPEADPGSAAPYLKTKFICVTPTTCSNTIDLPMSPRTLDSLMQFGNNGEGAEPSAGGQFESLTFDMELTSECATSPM

`N#Cc1ccccc1O`: the result in [1], in test [2], in test [3], in test [4], in test [5] and in test [6] was inactive. The compound was called inactive in test [7], in test [8], in test [9], in [10], in test [11] and in [12]. The compound was called inactive in test [13].

For the compound `CC(C)=CCCC(C)O` (stereo unspecified), the result in test [1], in test [2], in test [3], in test [4], in [5] and in test [6] was inactive. The call in test [7], in test [8], in [14], in test [15], in test [9] and in test [10] was inactive. For the same compound, the compound was called inactive in [12], in test [13] and in test [16].

`O=C1C=CC(=O)N1c1ccc(Cc2ccc(N3C(=O)C=CC3=O)cc2)cc1`: the AC50 in test [1] was 33.4 µM (active); in test [2] it was 26.7 µM (active); in test [3] it was 57.2 µM (active); in test [6], 48.4 µM (active); in test [9] it was 56.8 µM (active); in [10], 41.6 µM (active). Also, in test [13], the AC50 was 42.6 µM (active). For the same compound, the outcome in test [4], in [5], in test [7], in [8], in [14] and in [17] was inactive. In addition, the outcome in test [16] was inactive.

Regarding `NCC(F)(F)C(F)(F)C(F)(F)C(F)(F)C(F)(F)C(F)(F)F`, the compound was called inactive in test [1], in test [2], in test [3], in test [4], in test [5] and in test [6]. Moreover, the outcome in test [7], in test [8], in test [14], in [15], in test [9] and in test [10] was inactive. In addition, the result in [11], in [18], in [19], in test [13] and in [16] was inactive.

Take `CC1CCCCC1`: the call in test [1], in test [2], in [3], in test [5], in test [6] and in test [7] was inactive. Further, the call in test [8], in test [14], in [9], in test [10], in [11] and in test [12] was inactive. Also, the compound was called inactive in test [13] and in [16].

Consider `OCCCCl`, for which the outcome in test [1], in test [2], in [3], in test [4], in test [5] and in test [6] was inactive. The outcome in [7], in [8], in test [14], in test [15], in [9] and in test [10] was inactive. Further, the result in test [12], in [19], in test [13], in [17] and in test [16] was inactive.

In the case of `O=C(F)C1(F)C(F)(F)C(F)(F)C(F)(F)C(F)(F)C1(F)F`, the outcome in test [1], in test [2], in test [3], in [5], in test [6] and in test [7] was inactive. The outcome in [8], in test [14], in test [15], in test [9], in test [10] and in test [11] was inactive. The compound was called inactive in test [18], in [19], in test [13] and in test [17].
